For 69 sequences, z-score results are on record in PubChem BioAssay AID1508600 (Functional Genomics Laboratory (NCATS/FGL), 2020).

Among all 53,000 sequences or so, about 3,700 (7%) were called active.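 The calls were made as follows: active = gene knockdowns whose robust z-score for IL-1 alpha signal is at least 2 or at most -2, so actives lie on both sides; inactive = the rest.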 The entries come from a sample that favours actives as a whole.

A short description of this assay: Components of the Cytosolic LPS Sensing Pathway: Gene Identification via Genome-wide siRNA Screen.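 Also: robust z of the log signal after scaling to non-targeting control siRNA wells of the plate.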 The conditions noted are these: RAW264.7 macrophages, IL-1a HTRF, actives lie on both sides, screened at 100 nM (by protocol), cells primed 5 h with Pam3CSK4 first. A digest of the protocol:
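Read-out: IL-1a HTRF on supernatant, divided by plate negative-control median ×100, log-transformed and converted to robust z-score. Cells were RAW264.7 given 100 nM siRNA, Pam3CSK4-primed 5 hours, then LipidA-transfected 24 hour.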
On the technique in general: Time-resolved FRET reads energy transfer from a long-lived donor to a nearby acceptor.
On to GGAGAUCUUCAAUAUGUUATT against Supt6, for which the z-score is -2.25 (active).

Take GUGUUCAGGAAGCUGGCAGTT against Klra19: the z-score was 1.98 (inactive).

For CCGUGGAGUAACAAGUAUGTT against Capzb, the z-score is -1.07 (inactive).

For GGAGGCAGAUGCUGGAAUCTT against Defb3, the z-score is 4.19 (active).

As to GGCUGUUGAACAGGUUAUCTT against Mis12, the z-score is 0.645 (inactive).

On to GGCAUUGGAAGAUGCACAGTT against Scp2, for which the z-score was 0.431 (inactive).

Turning to GGAUGAUGUGAUGAAGAUCTT against Fgfr4, the z-score is -0.0955 (inactive).

As for GCAUUCAUCAGGGUUGAUUTT against Wdr20, the z-score was -2.43 (active).

Turning to GGCAGAAGUGGAAAAACAATT against Tmco1, the z-score was -0.417 (inactive).

On to CCCAGAUUACCGUAAGCGATT against Jup, for which the z-score is 0.264 (inactive).

Turning to GGAUAAUGGAGCAAAUUGCTT against Slc22a1, the z-score was -0.522 (inactive).

For the sequence GGUGAGCGUGUAGAGAUGCTT against Fbxo45, the z-score was 0.787 (inactive).

Regarding GGGACCUUUUCAGGACCUUTT against Ucp2, the z-score was -0.954 (inactive).

Turning to CGACAAGAAAACAUACUAGTT against Gins4, the z-score is 2.28 (active).

Turning to GCAGUGGGAAUCGAUAAAGTT against Fgfr2, the z-score is -0.876 (inactive).

For the sequence GCUUUGGCUCAAAGCACGUTT against Mcm3, the z-score is 1.93 (inactive).

In the case of GCGUGAGGAUGUAGACUACTT against Mmp12, the z-score was 0.699 (inactive).

Consider GGAAUCUGUCAUGUGAAUATT against Slc1a5, for which the z-score is -0.0766 (inactive).

As to GGUAAACUCAAGUUUUCAGTT against Inpp5j, the z-score is 2.36 (active).

In the case of CCACGAAGAGCAAGAAAACTT against Gm5941, the z-score is -1.15 (inactive).

With GGUGAACUUGUGUCUCACUTT against Tango2, the z-score is 0.0582 (inactive).

GCCAUGAUGACUAACCUUATT against Dbpht2: the z-score is -1.27 (inactive).

GGCGCAAAUACUUCUUCAUTT against Nrg1: the z-score is 0.533 (inactive).

In the case of CCGGGUAGUGAGUAAGCUUTT against Neu2, the z-score is -3.51 (active).

Consider GGCAUUGACCCUUCUUGGATT against Stam2, for which the z-score is -0.395 (inactive).

As for GGAAUAUUCACAGUCCGAGTT against Zfand3, the z-score is -2.18 (active).

Take CCUUUUUCGAAAAAUCAGGTT against Lyst: the z-score was -0.39 (inactive).

For CCAUUGAGAUCAGCGACAUTT against Abtb2, the z-score is -0.748 (inactive).

With CCUCAUCGAAUUCGAUACCTT against Arrb2, the z-score is -0.181 (inactive).

For the sequence GCCCGGUCCUUUACUACAUTT against Sdk1, the z-score was 0.595 (inactive).

Turning to GGAAAGUGGACACCUUCCATT against Vezt, the z-score was 1.2 (inactive).

On to GGAUAGCUCUAUUAUCUCUTT against Serpinb3a, for which the z-score was 1.24 (inactive).

For GCUAAUACGAUUUACUUUGTT against Cntn6, the z-score was 0.586 (inactive).

On to GGACUUUUACCAGUUCUCCTT against Ece2, for which the z-score is -2.43 (active).

As for GCUGAAGUAGGGUUUAUUATT against Gdap10, the z-score was 0.786 (inactive).

For the sequence GGAAAAUGAUAGCAGACAUTT against Zfp810, the z-score is -1.72 (inactive).

As to GGCCUCAAGAAUGUAACAGTT against Psmf1, the z-score is -1.07 (inactive).

For GGCGGAAAUCUUGAGCAAATT against Slc28a2, the z-score is 4.39 (active).

In the case of GGAUUAGAAUGUCAUGUCUTT against Ddx20, the z-score is -1.28 (inactive).

With GUCCUCGUAGGAACAGCAUTT against Olfr1265, the z-score is -1.52 (inactive).

For GGCUCACCUGAUACACUUUTT against Ramp2, the z-score is 0.707 (inactive).

Take GCUCACUAACUUUUACAAGTT against Fam166c: the z-score was 0.419 (inactive).

For the sequence GGUACAUUUUAUACUGGAGTT against Zfp277, the z-score is 0.163 (inactive).

For the sequence CCGACACAAGAUGCUCAGUTT against Tmem9, the z-score was -2.3 (active).

With GCACCCUAAUGUGAUCGCATT against Cdk19, the z-score is -1.34 (inactive).

For GCUAACUUGCUCAUGCAAATT against Txlnb, the z-score is -0.00758 (inactive).

Consider GCACCUUUGAAUGUGAAGUTT against Ccl2, for which the z-score is -0.408 (inactive).

As to GGGAUACCAUCUUUAUGGCTT against Vwa3b, the z-score was -0.041 (inactive).

Regarding CGACCUACUUGGGAUGAUGTT against Pea15b, the z-score is 0.683 (inactive).

In the case of GGCCCACGUCCUGUACAUUTT against Tdrd1, the z-score was 3.38 (active).

As to CCAACCAAAGAUGAAUUGUTT against Usp19, the z-score was -0.445 (inactive).

As to CCGUGUGGUCUGAUAAAAGTT against Fbxl8, the z-score was -0.714 (inactive).

For the sequence GGUGGUUUUUUGUUGUUGUTT against Lhfpl4, the z-score is 0.277 (inactive).

With GGAUGACGUAAUUGACGGCTT against Cyp19a1, the z-score was 0.0212 (inactive).

For the sequence GUUAUUUGUAUGGUGAGAUTT against Hpcal1, the z-score is -1.06 (inactive).

Consider “CGGAAUGAUCACGACCGAUTT against Nsrp1”, for which the z-score was 0.133 (inactive).

On to GGCACUUCACAGACUUAGUTT against Selp, for which the z-score was -0.682 (inactive).

Consider GGAGAUUGGUGUUAGUAACTT against Sp7, for which the z-score is -0.198 (inactive).

In the case of CCUGAUUAUUCUGAGAAAUTT against Adsl, the z-score is 1 (inactive).

On to GCGAAUCAGCACUUAUGGATT against Cd2ap, for which the z-score was 2.65 (active).

Regarding GGCUUUGAACAGGAAAGACTT against Ube2z, the z-score is -0.417 (inactive).

Regarding GCUUGUUUACAUCGGACUUTT against Samt2, the z-score is 0.9 (inactive).

CCCUCUUGAAAUUAGUGUGTT against Dusp14: the z-score was 0.405 (inactive).

For the sequence “CGAGGAUGACUUGAUGACCTT against Ajm1”, the z-score is -2.18 (active).

In the case of GCAACGAGGUACUGUUUUATT against Rab7b, the z-score was 0.626 (inactive).

With CCUAGAGCCGUGUGCAUACTT against Plp2, the z-score is 0.891 (inactive).

Regarding GCCGACAACACAAAAUUAUTT against Vps26b, the z-score was 0.4 (inactive).

Take GCCGAGCAGAUGUACAGAATT against Zfp39: the z-score was 2.93 (active).

GCAGCGGAGGGUCAAAGAATT against Pym1: the z-score is 0.783 (inactive).
